Molecules are shown by their SMILES. Several values for one entry are separate records, joined by “and”; a condition that tells them apart may be missing. Equal values may be shown once. Hit rate of the full screen: of about 110,000 compounds, about 190 (0.17%) were called active. No stated cut-off is given here; in the data, active means inhibition above about 50%; inactive means the rest. Shown is part of a subset that was picked to be rich in actives. Results with a measured potency or affinity are listed apart.

The target in the test is Dual specificity protein phosphatase 6 (Rattus norvegicus) (UniProt Q64346). In words: inhibition of rat DUSP6 enzyme activity – biochemical, in vitro, primary screen (AID 425).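 Further: plate controls were vehicle for no effect and reference inhibitor for full effect.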 The note with it: recombinant MKP-3 phosphatase activity, fluorescence; at 20 µM; active compounds read high.
Sequence of Dual specificity protein phosphatase 6 (Rattus norvegicus) (Q64346 whole entry, looked up): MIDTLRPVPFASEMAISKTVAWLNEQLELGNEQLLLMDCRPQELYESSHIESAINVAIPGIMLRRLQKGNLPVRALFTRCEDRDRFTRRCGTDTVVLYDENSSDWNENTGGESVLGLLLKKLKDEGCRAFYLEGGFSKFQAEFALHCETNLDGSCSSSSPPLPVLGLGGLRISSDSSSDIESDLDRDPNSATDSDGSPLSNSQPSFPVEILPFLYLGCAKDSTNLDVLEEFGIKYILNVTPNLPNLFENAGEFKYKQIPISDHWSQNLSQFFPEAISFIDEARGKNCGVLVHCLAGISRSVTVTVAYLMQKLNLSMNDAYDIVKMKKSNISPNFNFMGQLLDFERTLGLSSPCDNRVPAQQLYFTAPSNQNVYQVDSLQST
As a reminder, the inhibition is the change of the read-out against control, counted positive when it falls. As for `Cc1ccc(S(=O)(=O)NC(C)(C)CN2CCN(CC(C)(C)NS(=O)(=O)c3ccc(C)cc3)CC2)cc1`, the inhibition was -0.5% (inactive).
The result for `O=c1[nH]c2c(n(C3CCCCC3)c1=O)CCC2` reads -11.2% (inactive); that for `Cc1ccc(C)n1-c1ccc(C(=O)O)c(Cl)c1`, 28.4% (inactive).
For `O=C(CCC1CCCC1)Nc1cccc(F)c1`, the inhibition is -0.4% (inactive).
Consider `COc1cc(C(=O)N2CCN(C3C4CC5CC(C4)CC3C5)CC2)cc(OC)c1OC` (stereo not given), for which the inhibition was 3.7% (inactive).
In the case of `CCCc1nc(SCC(=O)c2ccc(OC)cc2)c2c(=O)n(C)c(=O)n(C)c2n1`, the inhibition was -2.4% (inactive).
On to `COc1ccc(N(Cc2cc3ccc(C)cc3[nH]c2=O)C(C)=O)cc1`, for which the inhibition was -3.9% (inactive).
The result for `O=C1C(Cl)=CC(=NS(=O)(=O)c2ccc(Cl)cc2)c2ccccc21` reads 95.7% (active); that for `COc1ccc(Br)c(C=Nc2cccc3nsnc23)c1O`, 14.8% (inactive); that for `O=C1NC(=S)N/C1=C\c1ccc(-c2cccc([N+](=O)[O-])c2)o1`, 0.1% (inactive).
The same measure for `CCN(CC)c1ccc(/C=N/NC(=O)Cn2nnc(-c3ccccc3)n2)c(O)c1`: 0.8% (inactive).
Turning to `COc1ccc(Cn2c3nc4ccccc4nc3c3c(=O)n(Cc4ccco4)cnc32)cc1`, the inhibition was 2.5% (inactive).
The same measure for `Cc1c(NC(=O)COc2ccccc2[N+](=O)[O-])cccc1-c1nc2ncccc2o1`: 59.4% (active).
Turning to `Cc1ccccc1NC(=O)C(C)NC(=O)C12CC3CC(CC(C3)C1)C2` (stereo not given), the inhibition was 1.2% (inactive).
The result for `Cc1c(NS(=O)(=O)c2ccc3c(c2)CCN3C(=O)C2CC2)c(=O)n(-c2ccccc2)n1C` reads -3.7% (inactive); that for `Cc1cc(C)cc(N2C(=O)NC(=O)/C(=C\c3ccc([N+](=O)[O-])o3)C2=O)c1`, 25.1% (inactive); that for `COC(=O)C1=C(C)NC(=O)NC1c1ccc(OCCO)c(OC)c1` (stereo not given), 4.3% (inactive).
The result for `O=C1N=c2ccccc2=C1c1s/c(=N/N=C2/C(=O)Nc3ccccc32)n(-c2ccc(O)cc2)c1O` reads 69.8% (active); that for `CCOC(=O)c1ccc(N2C(=O)C(O)=C(C(C)=O)C2c2ccccn2)cc1` (stereo not given), -5.9% (inactive).
The result for `Cc1ccc(S(=O)(=O)N=C2C=CC(=O)C=C2)c(C)c1` reads 7.6% (inactive); that for `CC(=O)Nc1ccc(S(=O)(=O)/N=C2\C=CC(=O)c3ccccc32)cc1`, 111% (active).
Regarding `COc1ccc(-c2cc(C(=O)N/N=C(\C)c3ccc([N+](=O)[O-])cc3)[nH]n2)cc1`, the inhibition was 4% (inactive).
The result for `COc1cccc(C2/C(=C(\O)c3c(C)nc4c(C)cccn34)C(=O)C(=O)N2CCCN(C)C)c1` (stereo not given) reads -2.7% (inactive); that for `O=C(CSc1ccccn1)N/N=C\c1c[nH]c2ccccc12`, -0.6% (inactive).
The same measure for `Cc1ccc(-n2c3c(cc(C(=O)NCCCN4CCOCC4)c2=O)C(=O)CC(C)(C)C3)cc1`: -7.6% (inactive); for `Cc1cc2n(n1)SC(Nc1ccccc1)N2` (stereo not given): 61.5% (active); for `O=C(c1oc2ccccc2c1N1CCCCC1)N1CCCCC1`: 2.6% (inactive).
The same measure for `O=C1NC(=Nc2ccc(Br)cc2)S/C1=C\c1ccccc1[N+](=O)[O-]`: 1.9% (inactive); for `CCc1c(C)c2ccc(OCc3ccccc3)c(C)c2oc1=O`: 3.5% (inactive); for `C=C(C)Cn1c(SCC(=O)NN)nnc1-c1ccc(Br)cc1`: 2.7% (inactive).
In the case of `COc1cccc(C(=O)Nc2ccc(OC(F)(F)F)cc2)c1`, the inhibition was 3.1% (inactive).
The same measure for `Cc1ccc(S(=O)(=O)NC(=O)N2CCc3ccccc32)cc1`: 4.5% (inactive).
The same measure for `Cc1cc2nc(-c3cccc(NC(=O)c4ccc(Br)o4)c3)oc2cc1C`: 3.2% (inactive); for `CC(=O)CC(=O)Nc1ccc(C)c(Cl)c1`: -2.2% (inactive); for `CCOc1ccc(N(CC(=O)NCc2ccc(OC)cc2)S(=O)(=O)c2ccc(Br)cc2)cc1`: -0.5% (inactive).
The same measure for `Cc1ccc(N=C2NC(=O)/C(=C/c3ccc(O)c([N+](=O)[O-])c3)S2)cc1Cl`: 82.6% (active).
On to `COC(=O)c1cc(C(=O)NC2CCCCCC2)cc([N+](=O)[O-])c1`, for which the inhibition is -3.5% (inactive).
The same measure for `Cc1ccc(C)c(Nc2nc3c(s2)CCCC3)c1`: -4% (inactive); for `Cc1nc(C)n(CC(O)COc2ccc3c(c2)CCC3)n1` (stereo not given): -16.3% (inactive); for `COc1ccc(O)c(CN2CCN(Cc3ccccc3[N+](=O)[O-])CC2)c1`: -3.5% (inactive).
The same measure for `O=C(NCC1CCCO1)c1cnn2c1NC(c1ccco1)CC2C(F)(F)F` (stereo not given): -1.8% (inactive); for `O=[N+]([O-])c1ccc(C(O)CN2CCN(C/C=C/c3ccccc3)CC2)cc1` (stereo not given): 3.6% (inactive).
Turning to `O=C1NC(=O)/C(=C/c2ccc(-c3ccc(O)c(C(=O)O)c3)o2)S1`, the inhibition was 105% (active).
The result for `Nn1c(SCC(=O)NC2CCCCC2)nnc1-c1ccccc1` reads -1.2% (inactive).
Take `COc1ccc(/C=C/C(=O)NCC(C)NC(=O)/C=C/c2ccc(OC)c(OC)c2)cc1OC` (stereo not given): the inhibition is 1.7% (inactive).
Take `Cc1ccc2nc(-c3cccc(NC(=O)c4ccco4)c3)[nH]c2c1`: the inhibition was 0.4% (inactive).
The result for `O=C(O)CCCCCN1C(=O)/C(=C\c2ccc(-c3ccc(Cl)c(Cl)c3)o2)SC1=S` reads 1.8% (inactive); that for `O=C1NC(=O)/C(=C\c2cc3c(cc2[N+](=O)[O-])OCO3)S1`, 122% (active).
The result for `Cc1ccc(-c2nc(NC(=O)CSc3nnc(C)s3)ns2)cc1` reads 6.1% (inactive).
The same measure for `O=C1NC(=O)N(c2ccccc2F)C(=O)/C1=C/c1ccc(I)o1`: 12.9% (inactive).
As to `COc1ccc(Cn2c(C)ccc2C)cc1`, the inhibition was 0.3% (inactive).
The same measure for `O=C(O)c1cc(-c2ccc(/C=C3/Sc4ccccc4C3=O)o2)ccc1O`: 84.4% (active).
The result for `Cc1nonc1NC1(O)C(=O)c2ccccc2C1=O` reads 106% (active); that for `Cc1cc(-c2ccccc2)nc2cc(C(=O)Nc3ccc(Cl)cc3)nn12`, 3.4% (inactive); that for `Cc1ccc(OCCOc2ccc(C=O)cc2)cc1C`, 1.6% (inactive).
The same measure for `O=c1/c(=C/c2ccc(-c3ccccc3[N+](=O)[O-])o2)sc2nc3cc(Br)cnc3n12`: 0.3% (inactive); for `Cc1ccc(-c2[nH]n3c(=O)cc(-c4ccc([N+](=O)[O-])cc4)nc3c2C)cc1`: -3.9% (inactive).
Consider `CC(C)[C@H](NC(=O)Nc1ccc2c(c1)OCCO2)C(=O)O`, for which the inhibition was -0.5% (inactive).
For the compound `CCN1C(=O)NC(c2cccnc2)C(C(=O)OC)=C1C` (stereo not given), the inhibition was -5.5% (inactive).
Regarding `O=C(Cn1nc(Cc2cccnc2)c2ccccc2c1=O)Nc1ccc2c(c1)OCO2`, the inhibition was -0.1% (inactive).
The result for `CC(=O)N1CCC(C(=O)Nc2ccccc2)(N(Cc2ccccc2)C(=O)c2cccnc2)CC1` reads -4.2% (inactive).
The result for `Cc1ccc(C(=O)Nc2ccc(N3CCOCC3)c(Cl)c2)cc1C` reads 5.9% (inactive).
The result for `Cc1ccc(/C=C2\NC(=O)c3ccccc3C2=O)cc1` reads 21% (inactive); that for `Cc1ccccc1N(CC(=O)N1CCc2ccccc2C1)S(C)(=O)=O`, 2.4% (inactive).
On to `COc1cc(C(=O)O)c(-n2c(C)ccc2C)cc1OC`, for which the inhibition is 5% (inactive).
The result for `O=C1NC(=S)N(c2ccccc2F)C(=O)/C1=C/c1ccc(OCc2cccc(C(=O)O)c2)cc1` reads 68.5% (active); that for `O=C(O)/C=C/c1ccc(-c2ccc(Cl)c(Cl)c2)o1`, -3.2% (inactive); that for `O=C(/C=C/c1ccc2c(c1)OCO2)NC1CC2CCC1C2` (stereo not given), 3.3% (inactive).
The same measure for `NC(=O)C1CCN(C(=O)CN2CCCc3ccccc32)CC1`: 1.6% (inactive); for `N#Cc1c(N)nc(SCC(=O)c2ccccc2)c(C#N)c1-c1ccc(Cl)cc1`: 6.2% (inactive); for `Cc1ccc(C)n1-c1cc(C(=O)O)ccc1O`: 32.6% (inactive).
The result for `Cc1ccc(C)n1-c1ccc(Cl)c(C(=O)O)c1` reads 71.5% (active).
In the case of `Cc1cc([N+](=O)[O-])ccc1N1C(=O)c2ccccc2C1=O`, the inhibition is -1.5% (inactive).
The result for `COc1ccc(/C=C(\NC(=O)c2ccccc2)C(=O)NCC(C)C)cc1OC` reads 3% (inactive); that for `Cc1c(C)c2ccc(OCC(=O)c3ccc(-c4ccccc4)cc3)cc2oc1=O`, 1.8% (inactive); that for `Cc1cc(C)n(C(=O)CNC(=O)c2ccco2)n1`, 1.1% (inactive) and -4% (inactive).
With `O=C(/C=C/c1ccco1)Nc1ccc(Cl)c(Cl)c1`, the inhibition is 10.7% (inactive).
The result for `O=[N+]([O-])c1ccc(C2Nc3ccc([N+](=O)[O-])cc3C3C=CCC32)cc1` (stereo not given) reads 6.6% (inactive).
The result for `Cc1cccc(Nc2nc3c(s2)CCCC3)c1` reads 95.3% (active); that for `O=C(O)c1ccc(-n2c(=O)c3ccccc3c3ccccc3c2=O)cc1`, 1.5% (inactive); that for `CC(=O)Nc1ccc(S(=O)(=O)NCC(C)NS(=O)(=O)c2ccc(NC(C)=O)cc2)cc1` (stereo not given), -11.4% (inactive).
For the compound `O=C(CN1C(=O)S/C(=C/c2ccccc2F)C1=O)Nc1ccccc1C(=O)O`, the inhibition was 6.5% (inactive).
The same measure for `O=P(c1ccccc1)(c1ccccc1)C(O)c1ccco1` (stereo not given): 4.6% (inactive) and -1.6% (inactive); for `Cc1cc([N+](=O)[O-])cc2c1NC(=O)C2=O`: 79.8% (active); for `O=C(Nc1cccc(NC(=O)c2cccnc2)c1)c1cccnc1`: 5.6% (inactive).
The same measure for `CC(Oc1ccc(Cl)cc1Cl)C(=O)N1CCN(Cc2ccccc2)CC1` (stereo not given): -0.2% (inactive); for `Cc1cccc(C(C)C)c1NC(=O)c1cccnc1`: -7.7% (inactive).
The same measure for `CCOc1ccc(N(CC(=O)NCc2ccccc2)S(C)(=O)=O)cc1`: -13.8% (inactive); for `Cc1ccccc1C(=O)Nc1cccc(C(=O)Nc2ccccc2Cl)c1`: 0.2% (inactive); for `Cc1c(CN(C)C)c2c(n1C)C(=O)c1ccc(Br)cc1-2`: 1.2% (inactive).
As to `COC(=O)c1ccc(-n2c(C)cc(/C=N/n3cnnc3)c2C)cc1`, the inhibition is -6.7% (inactive).
The same measure for `Cc1cc(O)c2c(-c3ccccc3)cc(=O)oc2c1`: -1.9% (inactive); for `C=CCc1cccc2cc(C(=O)NCc3ccccc3)c(=O)oc12`: 6.2% (inactive).
The result for `Cc1cccc(C)c1NC(=O)c1ccc2c(c1)OCCO2` reads 2.1% (inactive).
On to `O=C(NCCCn1ccnc1)c1cnn2c(C(F)(F)F)cc(-c3ccc(Br)cc3)nc12`, for which the inhibition is 2.4% (inactive).
